Hits are enriched below; roughly 14% of the tested compounds scored in any of these assays.
Sm TGR inh: qHTS Assay for the Inhibitors of Schistosoma Mansoni Peroxiredoxins; 3% of 360,000 active; AID 485364, 2010; Potency, µM (doses to about 114 µM), usual class: inhibitors; purified TGR, DTNB reduction, TNB absorbance 405 nm; also: nearly all actives have a fitted effect of over 60% in size
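First, TGR (20 nM dispensed) and NADPH were mixed with compound. Second, a 15 min room-temperature incubation followed. Third, further NADPH and then DTNB were added to start the reaction. Finally, TNB absorbance was monitored kinetically.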
HCMV inh: qHTS Assay for inhibitors of the human cytomegalovirus (HCMV); AID 1259415, 2018; 4.5% of 410,000 active; HFF cells, HCMV-luciferase reporter, 72 h; hits give low values; activity change, negative = inhibition, % at 57.5 µM; in the data active = activity change below about -60%; inconclusive = no clear call, values can overlap the other calls; inactive = above about -39%
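Two-dose cell screen: HFF monolayers treated with compounds and infected with luciferase-expressing HCMV at 1 PFU/cell, 72 h at 37C, then lysed for luciferase measurement.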
Pf growth 96h: Primary qHTS for delayed death inhibitors of the malarial parasite plastid, 96 hour incubation | AID 504834, 2011 | Potency, µM (highest dose often 28.7 µM), most hits filed as inhibitors | 6.9% of 320,000 active | P. falciparum luciferase reporter growth, 96 h
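Parasite growth measured via integrated firefly luciferase reporter in P. falciparum. Infected erythrocytes at 2% hematocrit, 0.05% parasitemia final were treated 96 hours at 37 C under 5% CO2, and luminescence was read.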
Pf growth 48h: Primary qHTS for delayed death inhibitors of the malarial parasite plastid, 48 hour incubation. 5.9% of 310,000 active. Potency, µM (doses to about 28.7 µM), actives largely listed as inhibitors. P. falciparum luciferase growth in erythrocytes, 48 h. AID 504832, 2011
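Luciferase-expressing parasites in RBCs, 2% Hct / 0.1% parasitemia final; RPMI 1640 + 0.5% Albumax; 37 C, 5% CO2, one generation; luminescence read-out, lower signal = inhibition.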
Giardia FBPA inh: qHTS Assay for Inhibitors of Fructose-1,6-bisphosphate Aldolase from Giardia Lamblia; A8B2U2; purified Giardia FBPA; Potency, µM (series often up to 59.6 µM), most hits filed as inhibitors; 0.71% of 290,000 active; also: nearly all actives have a fitted effect of over 55% in size
Target sequence (A8B2U2 whole entry, looked up): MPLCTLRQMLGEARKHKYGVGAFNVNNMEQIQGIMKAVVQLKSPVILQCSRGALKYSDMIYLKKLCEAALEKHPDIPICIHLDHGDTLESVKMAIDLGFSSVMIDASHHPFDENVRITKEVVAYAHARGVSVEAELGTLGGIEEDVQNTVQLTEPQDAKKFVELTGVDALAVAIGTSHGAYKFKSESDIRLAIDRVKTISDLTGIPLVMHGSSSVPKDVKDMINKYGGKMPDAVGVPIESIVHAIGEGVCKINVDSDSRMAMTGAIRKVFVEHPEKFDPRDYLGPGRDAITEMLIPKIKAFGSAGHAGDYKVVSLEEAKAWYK
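40 nM FBPA preincubated 10 min at RT with compound (up to 57.5 uM final), then substrate plus GAPDH/TPI/NAD/arsenate coupling and diaphorase/resazurin added. Fluorescence read after 20 min at RT, 525/598 nm.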
Numbers stand for hits; 0 = inactive; ? = inconclusive; - = not tested or not shown; ! = repeats disagree; [ ] = dose if it differs, or a comment. Unless noted, calls follow the shape of the dose curve; as a rule, active = well fitted curve in the direction sought with a large enough effect; inconclusive = small, poorly fitted or top-dose-only effect, or another doubt; inactive = no such curve, though single readings can be large; an effect the other way counts as inactive or inconclusive.

SMILES | Sm TGR inh | HCMV inh | Pf growth 96h | Pf growth 48h | Giardia FBPA inh
Cc1ccc(C)c(S(=O)(=O)N2CCN(Cc3ccc(O)c4ncccc34)CC2)c1 | ? | -100 | 4.1µM | 0 | 0
Cc1cccc(CNc2ncnc3ccc(-c4ccccc4CN(C)C)cc23)c1 | - | - | - | - | 0
CC(C)CN(C(=O)COC(=O)c1ccc2c(c1)NC(=O)CS2)C1CCS(=O)(=O)C1 (stereo not drawn) | 0 | -84 | 0 | 0 | 0
OCCNC(=S)Nc1ccc(Cl)c(Cl)c1 | 0 | 0 | ? | 0 | 0
O=[N+]([O-])c1ccc(CN2CCCCCC2)cc1 | 0 | 0 | ? | 0 | ?
CCOC(=O)N1CCN(CC(O)COCc2cc(OC)c(OC)c(OC)c2)CC1 (stereo not drawn) | 0 | 0 | 0 | 0 | 0
CC(C)c1ccccc1NC(=O)CN(c1ccccc1)S(=O)(=O)N(C)C | 0 | 0 | - | - | -
CCCCCCSc1ccc([C@@H]2[C@H]3C(=O)N(C)C(=O)[C@H]3[C@]3(C(=O)OC)CCCCN23)cc1OC | ? | 0 | 7.38µM | ? | -
CCN(CC)CCNC(=O)CCCCn1c(=S)[nH]c2c([nH]c3ccc(OC)cc32)c1=O | 0 | 0 | ? | 9.3µM | 0
C=CCn1c(SCC(=O)Nc2sccc2C(N)=O)nc2sc(C)c(C)c2c1=O | 39.8µM | ? | - | 0 | 0
C/C(=N\NC(=O)c1ccccc1OCc1ccc(F)cc1)c1ccccn1 | 0 | -102 | 4.1µM | 1.5µM | -
Cc1nn(C)c(Oc2ccccc2)c1CCNC(=O)C(C)(C)C | 0 | -83.5 | ? | ? | 0
CC[n+]1ccccc1/C=C1\Sc2ccc(C)cc2N1C | 0 | -97.3 | 0 | 1.04µM | 0
O=C(Cc1cccs1)N1CCCC(c2nc3c(nnn3Cc3cccc(Cl)c3)c(=O)[nH]2)C1 (stereo not drawn) | 0 | 0 | 0 | 8.3µM | 0
OC(c1ccc(F)c(F)c1)c1ncc(-c2ccc(F)cc2)[nH]1 (stereo not drawn) | - | 0 | - | - | -
Cc1ccc(NC2CCCN(C(=O)c3cc4ncccn4n3)C2)cc1C (stereo not drawn) | 0 | 0 | ? | 0 | -
O=c1[nH]n2c(=O)c3c([nH]c2c1N=Nc1cccc(C(F)(F)F)c1)CCCC3 | 0 | 0 | ? | 13µM | 0
COc1ccc(NC(=O)CCCn2cnc3ccccc3c2=O)cc1 | 0 | 0 | 0 | 0[0.00184 µM] | 0
CN1CCN(CC(=O)Nc2ccc(OC(F)(F)F)cc2)CC1 | 0 | 0 | 0 | 0 | ?
Cc1cc(C)c2cc(CN(Cc3ccc4c(c3)OCO4)Cc3nnnn3Cc3ccco3)c(=O)[nH]c2c1 | 39.8µM | 0 | ? | ? | 0
Cn1cccc1CNCC(O)c1ccccc1 (stereo not drawn) | 0 | 0 | 0 | ? | 0
CC(C)(O)c1[nH]c2ccc(C#N)cc2c1C(C)(C)O | 0 | 0 | 0 | 0 | 0
O=C(CN1CCOCC1)NNC(=S)Nc1ccccc1 | 0 | 0 | 13µM | 0 | 0
COc1ccc(CC(=O)Nc2sc3c(c2C(=O)Nc2cccc(C)c2)CCCCC3)cc1 | 0 | 0 | - | - | -
C=CCn1c(O)c(CN2CCN(Cc3ccccc3)CC2)c(C)c(C#N)c1=O | 44.7µM | 0 | 0 | - | ?
SMILES | Sm TGR inh | HCMV inh | Pf growth 96h | Pf growth 48h | Giardia FBPA inh
S=C(NCc1cccnc1)Nc1cccc2ccccc12 | 31.6µM | 0 | 0 | 0 | 0
Cc1cc2oc(=O)cc(CN3CCCCC3)c2cc1C(C)C | 0 | 0 | 0 | 7.4µM | 0
O=C(Nc1ccc(S(=O)(=O)NC2=NCCCCC2)cc1)c1cccc(S(=O)(=O)N2CCOCC2)c1 | - | 0 | - | - | -
CCOc1ccc(/C=N/N2C(=O)C(CC(=O)Nc3ccc(F)cc3F)SC2=NC)cc1OC (stereo not drawn) | 0 | 0 | 12µM | 12µM | 0
CCCCC(=O)NCCc1ccc(OC)cc1 | 0 | 0 | 0 | - | 0
CC(C)[C@H](NC(=O)c1ccccc1Cl)C(=O)NC1CCCCCC1 | 0 | 0 | 0 | ? | 0
C=CCn1c(N)cc(=O)nc1SC(C)C(=O)Nc1ccc(C(=O)OCC)cc1 (stereo not drawn) | 0 | 0 | 0 | 4.1µM | 0
COc1ccc(NC(=O)c2ccc(Cl)nc2)cc1S(=O)(=O)N1CCOCC1 | 0 | 0 | 12µM | ? | -
CCC(C)Sc1cc(-c2nc3ccc(C)cn3c2NCc2ccccc2)ccc1OC (stereo not drawn) | - | -77 | - | - | -
CC(Oc1ccc(F)cc1)C(=O)Nc1ccccc1N1CCCCC1 (stereo not drawn) | 0 | - | 11.7µM | ? | -
CCOC(=O)c1c(NC(=O)COc2cccc(C(F)(F)F)c2)sc2c1CCC(C)C2 (stereo not drawn) | 0 | 0 | - | - | -
CCC(=O)OCC(=O)C1(OC(=O)CC)C(C)CC2C3CCC4=CC(=O)C=CC4(C)C3(Cl)C(O)CC21C (stereo not drawn) | - | - | - | - | 0
COc1cc(/C=C/C(=O)c2ccccc2O)cc(OC)c1OC | ? | 0 | 0 | ? | 0
C=CCn1c(SCC(N)=O)nc2scc(-c3ccc(C)o3)c2c1=O | 17.8µM | 0 | 0 | 0 | 0
CCc1cccc(NC(=O)CCS(=O)(=O)c2ccc(Br)cc2)c1 | 0 | 0 | 0 | 0 | 0
COc1ccccc1NC(=O)C(=O)N/N=C/c1ccc([N+](=O)[O-])s1 | - | 0 | 1.7µM | 2.6µM | 0
COc1ccc(NC(=O)CN(c2ccc([N+](=O)[O-])cc2)S(=O)(=O)c2ccccc2)cc1 | 0 | 0 | 0 | ? | 0
O=C(CN1CCCCCCC1)N/N=C/c1ccc(F)c(F)c1 | 0 | ? | 0 | 0 | 0
CCOc1c(Br)cc(CNc2ccc3c(c2)OCCO3)cc1OC | ? | -81.6 | 0.828µM | - | ?
CC(C(=O)Nc1ccc(S(=O)(=O)N2CCCCC2)cc1)N1CCN(c2ccccn2)CC1 (stereo not drawn) | 0 | - | 0 | 0 | 0
Cc1nc(N2CCC(C)CC2)c2c(C)c(C(=O)Nc3cccc(C(F)(F)F)c3)sc2n1 | 0 | 0 | 0 | ? | 0
O=C(Nc1c(F)c(F)c(F)c(F)c1F)c1ccc(Br)o1 | - | 0 | - | - | -
Cc1noc(C)c1-c1ccc2ncnc(N(C)Cc3ccco3)c2c1 | - | - | - | - | 0

From PubChem
